Assay results as given in PubChem BioAssay AID463173 (ICCB-Longwood Screening Facility, Harvard Medical School, 2010).
Among all 52,000 compounds or so, about 4,300 (8.3%) were called active. The sample as a whole holds a higher share of actives than the screen did. Unmarked numbers belong to inactive results. No stated cut-off is given here; in the data, active means survival mostly below about 52% (no sharp cut-off); inactive means mostly above about 56%.

The compounds below were run on DeltatarO mutant (assay: S. aureus survival, RN4220 and DeltatarO strains – OD600, teichoic acid synthesis inhibitors, primary screen (AID 463173)). Details: S. aureus RN4220 wild type/DeltatarO growth, OD600, 18 h, stronger effect = lower value, screened at 18.75 µg/mL (by protocol).
CCCn1c(CCCNC(=O)c2ccccc2OC)nc2ccccc21 showed a survival of 111%.
For Cc1cccc(OCCSc2nc3ccccc3n2CC(=O)N2CCCCC2)c1C, the survival was 28% (active).
With CC(C)CCNC(=O)C1CCC(Cn2c(=O)c3sccc3n(CC(=O)NC(C)C)c2=O)CC1 (stereo unspecified) the survival was 95%.
Cc1ccc2cccc(NC(=O)COc3ccccc3[N+](=O)[O-])c2n1 gave a survival of 75%.
In the case of Cc1cccc(OCC(=O)Nc2ccccc2OCc2cc(=O)n3cc(C)ccc3n2)c1, the survival is reported as 94%.
With COc1cc(NC(=O)C(CC(C)C)N2Cc3ccccc3C2=O)cc(OC)c1 (stereo unspecified) the survival was 108%.
With Cc1ccc(C2=Nc3ccccc3N(CC(=O)Nc3cccc(F)c3)C(=O)C2)cc1C the survival was 79%.
In the case of COc1ccc(-c2nc3cc(C)ccn3c2NC(=O)c2cccc(F)c2)cc1, the survival is reported as 53% (active).
O=C(NC1CC1)C1CCN(C(=O)c2ccc(Cl)cc2)CC1 gave a survival of 86%.
In the case of Cc1ccc(C)c(Cn2c(=O)n(-c3ccccc3)c(=O)c3c4c(sc32)CCCC4)c1, the survival is reported as 120%.
Compound CCc1cccc(NC(=O)c2c(N3CCCC3=O)c3cc(C)ccc3n2C)c1 has a survival of 74%.
In the case of c1ccc(-c2cn(-c3ccccc3)c3ncnc(N4CCN(c5ccccc5)CC4)c23)cc1, the survival is reported as 90%.
Work on Cc1oc(-c2ccc(Cl)cc2)nc1CS(=O)CC(=O)N1CCN(c2cccc(C(F)(F)F)c2)CC1 (stereo unspecified) yielded a survival of 99%.
In the case of Cc1cccc(N2CCN(C(=O)Cn3ncc4c3-c3cc(C)ccc3OC4)CC2C)c1 (stereo unspecified), the survival is reported as 47% (active).
In the case of CCc1c(C)sc(NC(=O)c2cc(-c3ccc(OC)cc3)on2)c1C#N, the survival is reported as 50% (active).
In the case of CC1=C(c2ccc(C(C)C)cc2)S(=O)(=O)N=C1N1CCC(C(=O)NCc2ccc(C)o2)CC1, the survival is reported as 67%.
COc1cc(CN(C(=O)COc2ccc(F)cc2)c2ccccn2)cc(OC)c1OC was tested, and the survival was 81%.
Cc1ccc(-n2nc(C)c3nc(CCC(=O)Nc4ccc(F)cc4)c(=O)n(C)c32)cc1 was tested, and the survival was 73%.
For CCC(Sc1ncnc2sc3c(c12)CCCC3)C(=O)OCC(C)C (stereo unspecified), the survival was -6% (active).
Compound Cc1ccc(CSCCC(=O)NCc2ccc(F)cc2Cl)cc1 has a survival of 118%.
In the case of CCCCN(CC)CCNC(=O)c1c(C)oc2ncnc(N3CCOCC3)c12, the survival is reported as 87%.
Compound Cn1cc(-c2nnc(-c3ccccc3)o2)c2ccccc21 has a survival of 94%.
With Cc1nc2sccn2c(=O)c1S(=O)(=O)Nc1cc(Cl)ccc1O the survival was 51%.
In the case of Cc1ccc2[nH]cc(C(c3ccccc3)c3ccc(C)s3)c2c1 (stereo unspecified), the survival is reported as 25% (active).
In the case of Cc1ccc(C)c(NC(=O)C(CC(C)C)N2Cc3ccccc3C2=O)c1 (stereo unspecified), the survival is reported as 134%.
CCn1c(=O)cc(OCC(=O)N2CCN(c3ccc(OC)cc3)CC2)c2ccccc21 was tested, and the survival was 71%.
For CCOCN(C(=O)Cn1c(C(C)O)nc2ccccc21)c1c(C)cccc1CC (stereo unspecified), the survival was 83%.
For COc1ccc(CNc2nc(-c3ccc(OC)cc3)cc(C(F)(F)F)n2)cc1, the survival was -2% (active).
For CCN(C(=O)CSc1nc2ccccc2n1CC(=O)Nc1ccccc1C)c1ccccc1, the survival was -5% (active).
For CCCSc1ncc(Cl)c(C(=O)Nc2sc3c(c2C(=O)NCC)CCCC3)n1, the survival was 45% (active).
CCOC(=O)c1oc2ccc(S(=O)(=O)n3nc(-c4cc(OC)cc(OC)c4)cc3N)cc2c1C was tested, and the survival was 111%.
Cc1ccc(-n2nc(C)c3c(C(=O)Nc4ccccc4C(F)(F)F)cc(C)nc32)cc1 gave a survival of 95%.
With COc1ccc(Cl)cc1NC(=O)Cn1nc(C(F)(F)F)c2c1CCC2 the survival was 72%.
Work on CCCSc1nnc(NC(=O)Cc2coc3cc(C)ccc23)s1 yielded a survival of 85%.
For COc1ccc(-c2nc3cnccn3c2NCc2ccc3c(c2)OCO3)cc1CN1CCOCC1, the survival was 88%.
O=c1[nH]c(=O)n(C2CCCCC2)c(O)c1C1=Nc2ccccc2SC(c2ccccc2)C1 (stereo unspecified) gave a survival of 93%.
In the case of Cc1cc2c(cc1NS(=O)(=O)c1ccc(Br)cc1)n(C)c(=O)c(=O)n2C, the survival is reported as 109%.
CCC(C(=O)Nc1ccc(C(=O)OC)cc1)n1nc(-c2ccc(C)cc2)c2c(c1=O)CCCC2 (stereo unspecified) was tested, and the survival was 102%.
Compound CCOc1ccc(CNC(=O)c2ccc3c(c2)c(C)c(C)n3Cc2ccc(Cl)cc2)cc1 has a survival of 67%.
CCOc1ccccc1NS(=O)(=O)c1c(C(=O)OC)sc2cccc(F)c12 was tested, and the survival was 20% (active).
CCCOc1ccc(N2CC(C(=O)Nc3cccc(Cl)c3Cl)CC2=O)cc1 (stereo unspecified) showed a survival of 145%.
Compound COc1ccc(-c2nnc(SCC(=O)Nc3cccc(Cl)c3C)nc2-c2ccc(OC)cc2)cc1 has a survival of 89%.
With Cc1ccc(S(=O)(=O)c2cc3cc(C(=O)Nc4ccc(C)cc4C)ccc3oc2=O)cc1 the survival was 89%.
Compound Cc1ccc(NC(=O)c2cc3c(Cl)nc4ccc(C)cc4c3s2)c(Cl)c1 has a survival of 68%.
COc1ccc(Cl)cc1NC(=O)CN(c1cc(C)cc(C)c1)S(=O)(=O)c1c(C)n[nH]c1C was tested, and the survival was 9% (active).
For Cc1cc(C)cc(C(=O)NCC(c2ccc(N(C)C)cc2)N2CCCC2)c1 (stereo unspecified), the survival was 95%.
Work on COc1ccc2nc(NC(=O)c3cc(=O)c4ccccc4o3)sc2c1 yielded a survival of 50%.
Compound CCc1ccc(Cn2c(CNS(=O)(=O)c3ccc(C)c(C)c3)nc3cccnc32)cc1 has a survival of 81%.
For Cc1cc2oc(C(=O)Nc3cccc(-c4nc5ccccc5o4)c3)c(C)c2cc1C, the survival was 74%.
Cc1ccc(-c2nnc(Nc3ccccc3O)c3ccccc23)cc1 was tested, and the survival was 49% (active).
For CNC(=S)N1CCN(C(=O)/C(=C/c2ccc(F)cc2)NC(C)=O)CC1, the survival was 95%.
CCCn1c2ccccc2c2cnn(CC(=O)NCc3cc(OC)ccc3OC)c(=O)c21 gave a survival of 122%.
CC1(NS(C)(=O)=O)CC=CC1 was tested, and the survival was 115%.
Compound CCOCCCn1c(SCC(=O)Nc2cc(C)ccc2C)nc2c(oc3ccccc32)c1=O has a survival of 90%.
CCc1cccc(NC(=O)Cn2nc(CC)n3c(cc4cc(C)ccc43)c2=O)c1 was tested, and the survival was 56%.
In the case of CCCc1cc(=O)oc2cc(C)c3c(-c4cccc(OC)c4)coc3c12, the survival is reported as 67%.
With Cc1cccc(C)c1Nc1c(-c2ccccc2F)nc2cccc(C)n12 the survival was 6% (active).
Work on CCc1ccc(C(=O)COC(=O)C(NC(=O)C2CCC(C)CC2)C(C)C)cc1 (stereo unspecified) yielded a survival of 72%.
In the case of CCOc1ccc(C(=O)Nc2c(C)nc(Nc3ccccc3)nc2Nc2ccccc2)cc1OCC, the survival is reported as 49% (active).
CCOC(=O)c1cc(OC(=O)c2cccc(F)c2)n(-c2ccccc2)n1 was tested, and the survival was 61%.
O=C(Nc1ccc(F)cc1C(F)(F)F)C1CCN(c2ncccn2)CC1 gave a survival of 76%.
Compound COc1cc(-c2nnc(SCC(=O)Oc3ccccc3Cl)o2)cc(OC)c1OC has a survival of 84%.
In the case of CCCCCOC(=O)CSc1nc2sc3c(c2c(=O)n1-c1ccccc1)CC(C)(CC)OC3 (stereo unspecified), the survival is reported as 36% (active).
COc1cccc(OC)c1Cn1nnc2c(=O)[nH]c(C3CCN(C(=O)c4ccccc4)CC3)nc21 showed a survival of 56%.
Compound CCOC(=O)c1ccc(NC2=CC(c3ccc(O)c(OCC)c3)N(c3ccc(C(=O)OCC)cc3)C2=O)cc1 (stereo unspecified) has a survival of 59%.
CCN(CC)CCNC(=O)c1[nH]c2ccccc2c1Sc1ccc(Cl)cc1 showed a survival of 45%.
Cc1ccc(-n2ncc3c(N(CC(C)C)CC(C)C)ncnc32)c(C)c1 showed a survival of 78%.
Work on CN(C)S(=O)(=O)c1ccc(S(=O)(=O)N(Cc2ccccc2F)C2CC2)cc1 yielded a survival of 91%.
Work on CCc1ccc(OCC2c3cc(OC)c(OC)cc3CCN2C(=O)Cc2ccc(OC)c(OC)c2)cc1 (stereo unspecified) yielded a survival of 76%.
Compound CCOC(=O)c1ccc(NC(=O)c2c(NC(C)=O)sc3c2CCC(C)C3)cc1 (stereo unspecified) has a survival of 47%.
O=C(NCc1nc2ccccc2[nH]1)c1c(F)cccc1F was tested, and the survival was 56%.
Cc1cc(C)c(NC(=O)CCn2c(=O)c3cccn3c3ccccc32)c(C)c1 showed a survival of 49%.
With Cc1ccc(CSC2=Nc3ccccc3C3=NC(CCC(=O)N4CCN(c5ccccc5)CC4)C(=O)N23)cc1 (stereo unspecified) the survival was 85%.
Compound Cc1ccc(NC(=O)C2CCCN(c3ncnc4c3nc3n4CCCCC3)C2)cc1F (stereo unspecified) has a survival of 92%.
Cc1ccc(C)c(Cn2cc(CCC(=O)NC3CCCCC3)c3ccccc32)c1 gave a survival of 86%.
For COc1ccc(-c2cc(C(=O)NC(C)c3ccccc3)c3cc(C(C)C)ccc3n2)cc1 (stereo unspecified), the survival was 101%.
CCOCCCNC(=O)C(c1ccc(OC)cc1)N(Cc1cccs1)C(=O)c1ccc(NC(C)=O)cc1 (stereo unspecified) was tested, and the survival was 53%.
For COc1ccc(C)cc1NC(=O)C(NS(=O)(=O)c1cccs1)c1ccccc1 (stereo unspecified), the survival was 11% (active).
Compound OCc1nc2ccccc2n1Cc1c(F)cccc1Cl has a survival of 99%.
In the case of CCOCCCn1c(SCC(=O)NCCCOC)nc2c(sc3ccccc32)c1=O, the survival is reported as 126%.
CCN(CC)CCN1C(=O)c2ccccc2NC1c1ccccc1F (stereo unspecified) gave a survival of 106%.
For COc1ccc(NC(=O)c2cc(S(=O)(=O)N3CCOCC3)cn2C)cc1Cl, the survival was 108%.
In the case of COc1ccc(C)cc1NS(=O)(=O)c1c(C(=O)N2CCC(C)CC2)c(C)n(C)c1C, the survival is reported as 89%.
Cc1cccc(OCCSc2nc3ccccc3n2CC(=O)N2CCOCC2)c1C showed a survival of 50%.
For CC(=O)c1cccc(S(=O)(=O)NCCc2csc3nc(-c4ccc(F)cc4)nn23)c1, the survival was 88%.
For Cc1ccc(C)c(NC(=O)C2CCN(c3nn4c(=O)cc(C)nc4s3)CC2)c1, the survival was 106%.
In the case of Cc1ccc2c(c1C)NC(=O)CC2c1ccc(Cl)cc1Cl (stereo unspecified), the survival is reported as 4% (active).
CN(CC(=O)Nc1ccc(F)cc1F)S(=O)(=O)c1ccc(C(=O)N2CCOCC2)s1 gave a survival of 88%.
In the case of CC(C)CCn1c(/C=C/c2ccccc2)nc2ccccc21, the survival is reported as -1% (active).
With COc1ccc(Nc2ncc(C(=O)Nc3cc(Cl)c(OC)cc3OC)c3ccccc23)cc1 the survival was 72%.
For O=C(Cn1c(=O)sc2ccccc21)OCc1ccccc1, the survival was 83%.
